Compounds without any hit were thinned out: in the full panel of roughly 79,000, 15% have a hit. Values without a mark were called inactive. The source made the active and inactive calls. Rule as the data show it: active = growth inhibition above about 70%; inactive = the rest.
How the values were obtained:
[1] = NCI Yeast Anticancer Drug Screen. Data for the rad50 strain (AID 155);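 also: 0% = growth of vehicle-only cultures of the same strain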; conditions: S. cerevisiae rad50 strain growth inhibition, active compounds read high
How it was run: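 DNA repair mutant yeast, compound exposure, growth read-out; inhibition is taken relative to vehicle.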

[2] = NCI Yeast Anticancer Drug Screen. Data for the mec2-1 strain (AID 157); conditions: S. cerevisiae mec2-1 strain, active compounds read high
How it was run: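 Vehicle-treated cultures served as reference for growth inhibition of compound-exposed mec2-1 yeast.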

[3] = NCI Yeast Anticancer Drug Screen. Data for the sgs1 mgt1 strain (AID 161);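 also: 0% = growth of cultures given vehicle only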; conditions: S. cerevisiae sgs1 mgt1 strain, active compounds read high
How it was run: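 Test agents were incubated with a DNA-repair-mutant yeast strain. Growth was then read and compared against vehicle-treated controls.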

[4] = NCI Yeast Anticancer Drug Screen. Data for the cln2 rad14 strain (AID 165);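 also: 0% = growth equal to vehicle treated cultures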; conditions: S. cerevisiae cln2 rad14 strain, active compounds read high
How it was run: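 Each compound was tested on cln2 rad14 yeast. Inhibition of growth was calculated against vehicle-exposed controls.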

[5] = NCI Yeast Anticancer Drug Screen. Data for the bub3 strain (AID 167); conditions: S. cerevisiae bub3 mutant strain, active compounds read high
How it was run: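 In this screen, a yeast mutant lacking normal mitotic checkpoint function is challenged with compound. Relative growth versus vehicle gives the inhibition value.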

[6] = NCI Yeast Anticancer Drug Screen. Data for the mlh1 rad18 strain (AID 175); conditions: S. cerevisiae mlh1 rad18 strain growth inhibition, active compounds read high
How it was run: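 Vehicle-treated cultures served as the reference for growth inhibition in a yeast strain carrying DNA damage repair alterations exposed to each compound.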

[7] = at 5.0 µM (retest, dose inferred, filed as 0.5)
[8] = at 50.0 µM (retest, dose inferred, filed as 5.0)

Structure (SMILES)	growth inhibition [1, 7]	growth inhibition [1, 8]	growth inhibition ([1]; at 50.0 µM)	growth inhibition [2, 7] [%]	growth inhibition [2, 8]	growth inhibition ([2]; at 50.0 µM)	growth inhibition [3, 7]	growth inhibition [3, 8]	growth inhibition ([3]; at 50.0 µM)	growth inhibition [4, 7] [%]	growth inhibition [4, 8]	growth inhibition ([4]; at 50.0 µM)	growth inhibition [5, 7]	growth inhibition [5, 8]	growth inhibition ([5]; at 50.0 µM)	growth inhibition [6, 7]	growth inhibition [6, 8]	growth inhibition ([6]; at 50.0 µM)
Cc1cc(NC(=S)SC(C)C)ccc1Br	5%	99% (active)	99.5% (active)	0	100% (active)	99.7% (active)	2%	99% (active)	71.8% (active)	-19	99% (active)	98.9% (active)	7%	99% (active)	99.5% (active)	-3%	99% (active)	99.3% (active)
NSc1ccc(N)s1	-1%	11%	37%	6	12%	28.9%	1%	13%	50.6%	-7	6%	36.9%	-3%	14%	87.7% (active)	-1%	12%	58.6%
CCCCCCC1CCC(CCCCCCCC(=O)N2CCN(C)CC2)C(C/C=C/CCCCCCCC(=O)N2CCN(C)CC2)C1CCCCC (stereo not given)	3%	93% (active)	98.8% (active)	-1	75% (active)	99.3% (active)	1%	70% (active)	99.3% (active)	-1	84% (active)	92.6% (active)	4%	90% (active)	98.7% (active)	6%	95% (active)	98.9% (active)
CN(C)CC/C(=N\Nc1ccc(Cl)c(Cl)c1)c1ccccc1	88% (active)	99% (active)	99.5% (active)	69	100% (active)	97.9% (active)	98% (active)	100% (active)	99.6% (active)	34	99% (active)	99.5% (active)	82% (active)	100% (active)	99.6% (active)	95% (active)	99% (active)	99.2% (active)
CSc1ncnc2nn(C3OC(COC(=O)c4ccccc4)C(OC(=O)c4ccccc4)C3OC(=O)c3ccccc3)nc12 (stereo not given)	-16%	-1%	-14.8%	-1	-6%	17.9%	-6%	1%	-13.6%	-1	-9%	40.3%	-3%	3%	-11.2%	-5%	-3%	15.2%

Source: PubChem BioAssay (NCI)
